Holding throughout (settings): mRNA level, 48 h; actives raise or lower the signal
Read-out in test [1]: Early growth response protein 1 (EGR1) transcription factor, EGR1 (gene 1958)
Put plainly: LTEA_HepaRG_EGR1: Life Technologies and Expression Analysis (LTEA) Assay for Early growth response protein 1 (EGR1) transcription factor using HepaRG (AID 2283490). In outline:
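Differentiated human HepaRG cells in serum-free induction medium were exposed in duplicate for 48 h to eight concentrations (top 100 uM, half-log steps) in 0.5% DMSO. EGR1 mRNA was quantified by qRT-PCR, normalized to ACTB, GAPDH and POLR2A, and fitted bidirectionally versus DMSO.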

Read-out in test [2]: Ezrin (EZR), EZR (gene 7430)
Put plainly: LTEA_HepaRG_EZR: Life Technologies and Expression Analysis (LTEA) Assay for Ezrin (EZR) using HepaRG (AID 2283491). The essentials:
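Gain or loss of EZR mRNA is scored relative to 0.5% DMSO in human HepaRG cultures treated 48 h with test chemicals in duplicate, eight half-log concentrations from 100 uM.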

Read-out in test [3]: Cytochrome P450 3A7 (Homo sapiens) (UniProt P24462)
Put plainly: LTEA_HepaRG_CYP3A7: Life Technologies and Expression Analysis (LTEA) Assay for CYP3A7 using HepaRG (AID 2283492). The essentials:
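Cells were thawed, plated, cultured 48 h, then treated for a further 48 h with chemicals (eight-point half-log series from 100 uM, 0.5% DMSO). RNA was isolated and CYP3A7 expression quantified by qRT-PCR normalised to ACTB, GAPDH and POLR2A.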

Read-out in the next test: CYP3A5 (gene 1577)
The test can be described thus: LTEA_HepaRG_CYP3A5: Life Technologies and Expression Analysis (LTEA) Assay for CYP3A5 using HepaRG (AID 2283493). The essentials: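 mRNA induction or loss of CYP3A5 assessed in HepaRG after 48 h dosing, 100 uM top concentration, duplicate wells; TaqMan qRT-PCR with ACTB, GAPDH, POLR2A normalization; 0.5% DMSO as negative control.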

Read-out in test [4]: Fatty Acid-Binding Protein 1 (FABP1), FABP1 (gene 2168)
Put plainly: LTEA_HepaRG_FABP1: Life Technologies and Expression Analysis (LTEA) Assay for Fatty Acid-Binding Protein 1 (FABP1) using HepaRG (AID 2283494). The essentials:
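Differentiated human HepaRG cells were exposed in duplicate for 48 h in serum-free induction medium to 8-point half-log concentration series topping at 100 uM in 0.5% DMSO. FABP1 mRNA measured by TaqMan qRT-PCR, normalized to ACTB/GAPDH/POLR2A; bidirectional fit versus DMSO.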

Read-out in test [5]: Cytochrome P450 4A22 (Homo sapiens) (UniProt Q5TCH4)
Put plainly: LTEA_HepaRG_CYP4A22: Life Technologies and Expression Analysis (LTEA) Assay for Cytochrome P450 4A22 (CYP4A22) using HepaRG (AID 2283495). In outline: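 Cryopreserved HepaRG cells, plated and cultured 48 h, then switched to serum-free induction medium and treated 48 h (duplicates, up to 100 uM, half-log steps, 0.5% DMSO). Expression change of CYP4A22 was fitted bidirectionally against vehicle.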

Read-out in test [6]: Cytochrome P450 7A1 (Homo sapiens) (UniProt P22680)
Put plainly: LTEA_HepaRG_CYP7A1: Life Technologies and Expression Analysis (LTEA) Assay for Cytochrome P450 7A1 (CYP7A1) using HepaRG (AID 2283496). In outline:
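Gene expression endpoint in human HepaRG liver cells treated for 48 h with test chemicals (up to 100 uM, 0.5% DMSO). Values come from bidirectional concentration-response fitting versus DMSO.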

Read-out in test [7]: Glutamate-cysteine ligase catalytic (GCLC), GCLC (gene 2729)
The test can be described thus: LTEA_HepaRG_GCLC: Life Technologies and Expression Analysis (LTEA) Assay for Glutamate-cysteine ligase catalytic (GCLC) using HepaRG (AID 2283498). In outline:
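Differentiated human HepaRG cells, plated 48 h then switched to serum-free induction medium, were exposed in duplicate for 48 h to 8 half-log concentrations topping at 100 uM in 0.5% DMSO. GCLC mRNA was quantified by qRT-PCR against ACTB, GAPDH and POLR2A.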

Read-out in test [8]: growth arrest and DNA damage 45 (GADD45G), GADD45G (gene 10912)
Put plainly: LTEA_HepaRG_GADD45G: Life Technologies and Expression Analysis (LTEA) Assay for growth arrest and DNA damage 45 (GADD45G) using HepaRG (AID 2283499). In outline:
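Human hepatic HepaRG line treated 48 h with chemicals (eight concentrations, half-log steps from 100 uM); transcript induction or repression of GADD45G scored by qRT-PCR versus DMSO vehicle.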

Read-out in test [9]: Glutamate-cysteine ligase regulatory (GCLM), GCLM (gene 2730)
The test can be described thus: LTEA_HepaRG_GCLM: Life Technologies and Expression Analysis (LTEA) Assay for Glutamate-cysteine ligase regulatory (GCLM) using HepaRG (AID 2283500). The essentials:
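Human liver HepaRG cultures receive test chemicals for 48 hours at up to 100 uM in 0.5% DMSO. GCLM expression is measured by qRT-PCR and analysed for increases or decreases against vehicle.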

Read-out in test [10]: Heat shock 70 kDa protein 1 (HSPA1A), gene 3303
Put plainly: LTEA_HepaRG_HSPA1A: Life Technologies and Expression Analysis (LTEA) Assay for Heat shock 70 kDa protein 1 (HSPA1A) using HepaRG (AID 2283502). In outline: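 HSPA1A induction in human HepaRG liver cells is measured after 48 h of chemical treatment (100 uM maximum, 0.5% DMSO vehicle). Expression comes from qRT-PCR normalized to endogenous controls.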

Read-out in test [11]: Hypoxia-inducible factor 1-alpha (Homo sapiens) (UniProt Q16665)
The test can be described thus: LTEA_HepaRG_HIF1A: Life Technologies and Expression Analysis (LTEA) Assay for Hypoxia-inducible factor 1 (HIF1A) Trancription factor using HepaRG (AID 2283503). The essentials: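 HepaRG, 48 h exposure, 8-pt half-log series from 100 uM, 0.5% DMSO vehicle, duplicates. Readout: HIF1A transcript by qRT-PCR (Fluidigm array), housekeeping-normalised. Bidirectional curve fit vs DMSO baseline.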

Read-out in test [12]: 3-Hydroxy-3-Methylglutaryl-CoA Synthase 2 (HMGCS2), HMGCS2 (gene 3158)
The test can be described thus: LTEA_HepaRG_HMGCS2: Life Technologies and Expression Analysis (LTEA) Assay for 3-Hydroxy-3-Methylglutaryl-CoA Synthase 2 (HMGCS2) using HepaRG (AID 2283504). In outline: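 Expression of HMGCS2 in human HepaRG liver cells is measured by qRT-PCR 48 h after dosing (highest 100 uM, half-log series, 0.5% DMSO). Values come from bidirectional concentration-response fitting with DMSO as baseline.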

Read-out in another test: HGF (gene 3082)
The test can be described thus: LTEA_HepaRG_HGF: Life Technologies and Expression Analysis (LTEA) Assay for Hepatocyte Growth Facto (HGF) using HepaRG (AID 2283505). The essentials:
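Gain or loss of HGF mRNA in human HepaRG liver cells after 48 h chemical exposure; eight concentrations up to 100 uM with 0.5% DMSO vehicle, quantified by TaqMan qRT-PCR.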

Read-out in test [13]: Insulin Like Growth Factor 1 (IGF1), IGF1 (gene 3479)
The test can be described thus: LTEA_HepaRG_IGF1: Life Technologies and Expression Analysis (LTEA) Assay for Insulin Like Growth Factor 1 (IGF1) using HepaRG (AID 2283506). In outline:
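Using human HepaRG liver cells, IGF1 transcript induction or suppression is measured 48 h after dosing across eight concentrations capped at 100 uM. Values derive from bidirectional concentration-response fitting with DMSO as baseline.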

Read-out in test [14]: Intercellular Adhesion Molecule 1 (ICAM1), ICAM1 (gene 3383)
The test can be described thus: LTEA_HepaRG_ICAM1: Life Technologies and Expression Analysis (LTEA) Assay for Intercellular Adhesion Molecule 1 (ICAM1) using HepaRG (AID 2283507). The essentials:
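Gain or loss of transcript in HepaRG hepatic cells is quantified by qRT-PCR after 48 h chemical exposure (up to 100 uM, half-log steps), with DMSO as baseline.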

Read-out in test [15]: Insulin-like growth factor-binding protein 1 (IGFBP1), IGFBP1 (gene 3484)
Put plainly: LTEA_HepaRG_IGFBP1: Life Technologies and Expression Analysis (LTEA) Assay for Insulin-like growth factor-binding protein 1 (IGFBP1) using HepaRG (AID 2283508). The essentials:
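mRNA induction or loss was quantified by qRT-PCR after 48 h chemical exposure of human HepaRG cells, with 0.5% DMSO as vehicle and baseline. Concentration-response over eight points up to 100 uM.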

Read-out in test [16]: Interleukin 6 (IL6), IL6 (gene 3569)
Put plainly: LTEA_HepaRG_IL6: Life Technologies and Expression Analysis (LTEA) Assay for Interleukin 6 (IL6) using HepaRG (AID 2283509). The essentials:
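Differentiated human HepaRG cells, plated 48 h then switched to serum-free induction medium, were exposed in duplicate for 48 h to eight half-log concentrations up to 100 uM in 0.5% DMSO. IL6 mRNA measured by qRT-PCR, normalized to ACTB/GAPDH/POLR2A.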

Read-out in test [17]: Glutathione S-Transferase (GSTA2), GSTA2 (gene 2939)
The test can be described thus: LTEA_HepaRG_GSTA2: Life Technologies and Expression Analysis (LTEA) Assay for Glutathione S-Transferase (GSTA2) using HepaRG (AID 2283497). In outline: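 Human HepaRG cells, plated 48 h, then exposed in serum-free induction medium for 48 h to eight half-log concentrations up to 100 uM in 0.5% DMSO, duplicate. GSTA2 mRNA by qRT-PCR, normalized to ACTB/GAPDH/POLR2A; bidirectional fit versus DMSO.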

Read-out in test [18]: Glutathione S-transferase M3 (GSTM3), GSTM3 (gene 2947)
The test can be described thus: LTEA_HepaRG_GSTM3: Life Technologies and Expression Analysis (LTEA) Assay for Glutathione S-transferase M3 (GSTM3) using HepaRG (AID 2283501). The essentials:
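Changes in GSTM3 expression, an oxidative-stress marker, were scored by bidirectional curve fitting against 0.5% DMSO vehicle. Human HepaRG cultures received chemicals for 48 h in duplicate, highest concentration 100 uM with half-log dilutions.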

For 3 molecules, outcome and AC50 results are on record in PubChem BioAssay (EPA / NIEHS).

The source made the active and inactive calls. Rule for the calls: active = hit-call score of the fitted dose curve at least 0.9, where 1 is the maximum; inactive = score below 0.9.

Chain of Cytochrome P450 3A7 (Homo sapiens) (P24462 whole entry, looked up): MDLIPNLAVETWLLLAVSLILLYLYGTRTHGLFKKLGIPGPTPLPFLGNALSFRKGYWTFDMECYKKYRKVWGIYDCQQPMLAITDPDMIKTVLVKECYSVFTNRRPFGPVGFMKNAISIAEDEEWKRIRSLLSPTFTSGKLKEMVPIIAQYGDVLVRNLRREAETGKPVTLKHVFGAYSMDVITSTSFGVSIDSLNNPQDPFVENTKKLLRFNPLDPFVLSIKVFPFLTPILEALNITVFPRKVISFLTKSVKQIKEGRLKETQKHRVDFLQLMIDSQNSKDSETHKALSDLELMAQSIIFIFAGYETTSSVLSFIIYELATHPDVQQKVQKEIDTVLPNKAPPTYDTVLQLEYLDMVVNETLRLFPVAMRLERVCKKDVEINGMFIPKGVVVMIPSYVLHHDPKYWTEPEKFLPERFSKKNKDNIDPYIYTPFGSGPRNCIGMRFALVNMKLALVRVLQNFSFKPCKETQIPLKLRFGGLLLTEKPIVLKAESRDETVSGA
Chain of Hypoxia-inducible factor 1-alpha (Homo sapiens) (Q16665 whole entry, looked up): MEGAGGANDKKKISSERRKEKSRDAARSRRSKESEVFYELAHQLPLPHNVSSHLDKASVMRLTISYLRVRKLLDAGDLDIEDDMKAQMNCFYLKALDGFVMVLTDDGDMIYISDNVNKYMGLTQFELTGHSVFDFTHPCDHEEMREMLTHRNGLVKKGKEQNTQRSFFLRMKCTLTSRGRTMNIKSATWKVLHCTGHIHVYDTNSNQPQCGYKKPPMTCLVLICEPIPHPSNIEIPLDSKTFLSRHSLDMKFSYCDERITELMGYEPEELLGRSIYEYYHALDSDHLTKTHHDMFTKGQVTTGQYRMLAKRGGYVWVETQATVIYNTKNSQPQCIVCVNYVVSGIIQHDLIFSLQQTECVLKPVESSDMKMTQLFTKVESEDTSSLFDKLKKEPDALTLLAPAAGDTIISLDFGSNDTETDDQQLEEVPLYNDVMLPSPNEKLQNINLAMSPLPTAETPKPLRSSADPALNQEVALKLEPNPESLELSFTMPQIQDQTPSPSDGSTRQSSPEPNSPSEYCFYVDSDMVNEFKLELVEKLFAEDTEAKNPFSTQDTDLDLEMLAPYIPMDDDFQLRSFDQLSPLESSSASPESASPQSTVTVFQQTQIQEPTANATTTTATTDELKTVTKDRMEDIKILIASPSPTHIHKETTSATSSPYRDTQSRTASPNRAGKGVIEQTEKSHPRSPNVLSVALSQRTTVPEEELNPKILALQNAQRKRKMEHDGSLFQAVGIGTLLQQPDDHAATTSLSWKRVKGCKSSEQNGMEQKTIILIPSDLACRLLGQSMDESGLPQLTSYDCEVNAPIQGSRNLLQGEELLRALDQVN

`O=C1O[C@H]([C@@H](O)CO)C(O)=C1O`: the result (in test [1]; in test [2]; in test [3]; with CYP3A5 (gene 1577); in test [4]; in [5]) was inactive. In addition, the molecule was classed as inactive in test [6], in [7], in test [8], in test [9], in test [10] and in [11]. Also, the molecule was classed as inactive (in test [12]; with HGF (gene 3082); in test [13]; in test [14]; in test [15]; in test [16]).

Usually AC50 stands for the concentration giving half of the maximal activity seen. Take `Cc1cc(F)ccc1-c1cc(N2CC[C@@H](O)[C@H]2CO)ncc1N(C)C(=O)C(C)(C)c1cc(C(F)(F)F)cc(C(F)(F)F)c1`: the half-maximal activity concentration (AC50) is 61.2 µM (active) in [1]; 20.8 µM (active) in test [2]; 13.9 µM (active) in test [4]; 16.4 µM (active) in test [5]; 20 µM (active) in test [6]; 10.4 µM (active) in test [17]. The AC50 in test [7] was 75.4 µM (active); in test [8], 20.1 µM (active); in test [9], 46.7 µM (active); in [10] it was 70.1 µM (active); in test [11], 74.6 µM (active); in [12] it was 19.7 µM (active). The AC50 in test [13] is 17.3 µM (active); in test [14], 22.4 µM (active); in test [15] it was 70.5 µM (active); in test [16], 48.6 µM (active). Moreover, the molecule was classed as inactive (in test [3]; with CYP3A5 (gene 1577)).

Take `Cc1ccc2oc(CN(Cc3ccccc3)C(=O)Nc3c(F)cc(F)cc3F)c(-c3ccc(Cl)cc3)c2c1`: the result (in test [1]; in [2]; with CYP3A5 (gene 1577); in test [7]; in test [18]; in test [10]) was inactive. Also, the molecule was called inactive (in test [11]; with HGF (gene 3082); in [14]; in test [16]). For the same molecule, the half-maximal activity concentration (AC50) in test [3] was 11.1 µM (active); in test [4], 13 µM (active); in test [5] it was 44.2 µM (active); in test [6] it was 5.31 µM (active); in [8] it was 77.2 µM (active); in test [9], 44.2 µM (active). Moreover, the AC50 was 44.2 µM (active) in test [12], 30.2 µM (active) in test [13] and 70.8 µM (active) in test [15].
